Experimental findings from PubChem BioAssay AID1345085 (National Center for Advancing Translational Sciences (NCATS), 2018) are described below.

Each structure is given as a SMILES string. Records with an inconclusive call do not appear. Active and inactive are the calls of the source. The call rests on the fitted dose curve; in most records, active means well fitted cell-killing curve with a large enough effect; inconclusive means small, poorly fitted or top-dose-only effect, or effect the other way; inactive means no such curve, though single readings can be large or run the other way.
Potency means the concentration at half of the fitted maximal effect.

The subject of the assay is HeLa. Nature of the assay: Confirmatory qHTS for gynecologic anti-cancer compounds from libraries of approved drugs and bioactive compounds. Further: nearly all actives have a fitted effect of over 55% in size. The following applies: gynecologic cancer cell panel viability, ATPlite luminescence, 48 h; series mostly up to 57.6 µM. A digest of the protocol:
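Cells (1,000/well) were plated, left 16 h at 37 C/5% CO2, then given compound at 11 concentrations (1:3) from 57.5 uM to 0.977 nM for 48 h. ATPlite luminescence after 15 min at room temperature gave IC50 values.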
As for `CC(C)(C(=O)NCC(F)(F)C(F)(F)F)C(=O)NC1C(=O)Nc2ccccc2-c2ccccc21` (stereo unspecified), the Potency was 6.11 µM (active).
The figure for `CCC1=CC2CN(C1)Cc1c([nH]c3ccccc13)[C@@](C(=O)OC)(c1cc3c(cc1OC)N(C)[C@H]1[C@@](O)(C(=O)OC)[C@H](OC(C)=O)[C@]4(CC)C=CCN5CC[C@]31[C@@H]54)C2` (stereo partly specified) is 0.0943 µM (active); for `CN(Cc1cnc2nc(N)nc(N)c2n1)c1ccc(C(=O)N[C@@H](CCC(=O)O)C(=O)O)cc1` it is “inactive”.
In the case of `CS(=O)(=O)c1ccc(C(=O)Nc2ccc(Cl)c(-c3ccccn3)c2)c(Cl)c1`, the Potency result was “inactive”.
The figure for `O=C(CCCCCCNC(=O)c1cnc(N(c2ccccc2)c2ccccc2)nc1)NO` is 7.69 µM (active); for `CNC(=O)c1ccccc1Nc1nc(Nc2ccc(N3CCOCC3)cc2OC)ncc1Cl` it is 0.769 µM (active); for `CN1CCN(CCOc2cc(OC3CCOCC3)c3c(Nc4c(Cl)ccc5c4OCO5)ncnc3c2)CC1` it is “inactive”.
The figure for `COC(=O)c1ccc2c(C(=Nc3ccc(N(C)C(=O)CN4CCN(C)CC4)cc3)c3ccccc3)c(O)[nH]c2c1` is 24.3 µM (active).
The figure for `CNc1nc(Nc2ccc(C(=O)N3CCOCC3)cc2OC)ncc1Cl` is 6.85 µM (active); for `CN1CCN(c2ccc(OC(F)(F)F)c(Nc3ncc4c(n3)-c3c(c(C(N)=O)nn3CCO)CC4)c2)CC1` it is 0.0611 µM (active).
As to `COc1ccc(CCC(=O)c2c(O)cc(O[C@@H]3O[C@H](CO)[C@@H](O)[C@H](O)[C@H]3O[C@@H]3O[C@@H](C)[C@H](O)[C@@H](O)[C@H]3O)cc2O)cc1O`, the Potency entry is “inactive”.
